# FLuc modulator: inhibits or activates purified firefly luciferase, miR-21 counter-screen; P08659; purified FLuc, Km substrates, luminescence inhibition; Potency, µM (top dose mostly 57.5 µM), actives largely listed as inhibitors; hit rate 6.9% among 360,000; AID 588342; note: nearly all actives have a fitted effect of over 55% in size
# Target sequence (P08659 whole entry, looked up): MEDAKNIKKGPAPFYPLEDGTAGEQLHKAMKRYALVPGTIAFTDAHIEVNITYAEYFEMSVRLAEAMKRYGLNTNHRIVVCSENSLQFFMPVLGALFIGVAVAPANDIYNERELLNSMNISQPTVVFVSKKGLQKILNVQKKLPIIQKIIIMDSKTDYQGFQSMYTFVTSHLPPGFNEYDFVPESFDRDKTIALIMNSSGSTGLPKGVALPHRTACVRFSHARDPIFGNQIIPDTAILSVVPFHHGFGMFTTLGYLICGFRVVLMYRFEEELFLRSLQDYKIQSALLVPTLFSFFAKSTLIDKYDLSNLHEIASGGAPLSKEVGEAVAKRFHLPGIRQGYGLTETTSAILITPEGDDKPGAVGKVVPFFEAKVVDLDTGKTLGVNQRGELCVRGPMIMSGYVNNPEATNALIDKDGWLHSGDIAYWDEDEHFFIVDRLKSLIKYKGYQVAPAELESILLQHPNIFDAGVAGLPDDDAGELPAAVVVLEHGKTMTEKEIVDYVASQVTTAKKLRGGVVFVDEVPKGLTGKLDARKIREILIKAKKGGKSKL
#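 Purified P. pyralis luciferase (10nM final) with 10uM D-luciferin and 10uM ATP (Km levels) in 50mM Tris acetate pH 7.5, 10mM Mg acetate, 0.01% Tween-20, 0.05% BSA; qHTS 6-point titration, ~60 µM downward; luminescence read.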
# Rab9 promoter act: activators of Rab9 promoter; Huh7 Rab9 promoter-luciferase reporter, luminescence, 24 h; Potency, µM (series often up to 9.22 µM), usual class: activators; hit rate 2.8% among 320,000; note: nearly all actives have a fitted effect of over 60% in size
#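 Rab9 promoter-driven luciferase in stably transfected Huh7 cells; 1500 cells/well rested 2 h, exposed to compound in DMSO for 24 h at 37 °C, 5% CO2. Luminescence read 10 min after adding luciferase reagent at ambient temperature.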
# ELG1 genotox: induces genotoxicity in HEK293T cells with luciferase-tagged ELG1; hit rate 1.3% among 330,000; HEK293T ELG1-luciferase reporter, luminescence, 16 h; Potency, µM (series often up to 46 µM), most hits filed as activators; note: nearly all actives have a fitted effect of over 60% in size
#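 Reporter readout depends on ELG1 protein level, which increases with genetic stress. After 16 hr compound exposure at 37 °C, luciferase activity was quantified using ONE-Glo.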
# NPC1 prom act: activates the NPC1 promoter. hit rate 2.4% among 320,000. Potency, µM (doses to about 9.22 µM), actives largely listed as activators. AID 485313. Huh7 NPC1 promoter luciferase reporter, 24 h; note: nearly all actives have a fitted effect of over 60% in size
#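 NPC1 promoter–luciferase Huh7 cells; 24 h compound; luminescence.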
# SMN2 splice enh: enhancers of SMN2 splice variant expression. HEK293 SMN2-luciferase splicing reporter, luminescence, 30-36 h. Potency, µM (doses to about 46.1 µM), actives largely listed as activators. hit rate 2.8% among 210,000. AID 1458; note: nearly all actives have a fitted effect of over 55% in size
#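 HEK293 cells carry an SMN2 minigene-luciferase reporter in which exon 7 inclusion puts luciferase in frame. Cells were seeded at 2000 cells/well, attached for 10-12 hours, then exposed to compounds for 30-36 hours at 37C before ONE-Glo luminescence.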
# A number is an active result; n = inactive; u = inconclusive; x = no result shown; [ ] = remark or other dose. An excerpt weighted towards active compounds, which were near 7.4% of everything screened. Calls come from the whole dose curve; as a rule, active = well fitted curve in the direction sought with a large enough effect; inconclusive = small, poorly fitted or top-dose-only effect, or another doubt; inactive = no such curve, though single readings can be large; an effect the other way counts as inactive or inconclusive.
SMILES,FLuc modulator,Rab9 promoter act,ELG1 genotox,NPC1 prom act,SMN2 splice enh
CCCn1c(C)cc(C(=O)COC(=O)c2ccc[nH]c2=O)c1C,2.7µM,1.3µM,u,u,x
Cc1cc(C)c2c(c1)c(C)cc1nnc(SCc3ccccc3C#N)n12,n,x,x,x,x
O=C1/C(=C/c2ccccc2)CCC1C1CCCC1 (stereo not drawn),1.2µM,n,u,n,n
Cc1ccccc1-c1nc(CS(=O)(=O)CC(=O)NCCN2CCCC2)c(C)o1,n,n,n,n,x
COC(=O)c1cnn(-c2ccccc2)c1N,n,n,n,n,x
CCOc1ncccc1C(=O)Nc1ccc(C(=O)Nc2ccc(OC)cc2)cc1,n,n,n,n,x
O=C(CSCc1ccc(Cl)cc1)Nc1ccc2c(c1)OCO2,u,n,n,n,n
COc1ccccc1OCCNC(=O)c1ccc(C)o1,n,n,u,n,x
COC(=O)c1cc(-c2ccc(OC)cc2F)nc2nc(SC)[nH]c(=O)c12,15.1µM,n,n,n,x
COc1ccc(CNC(=O)C2CCN(c3nnc(-n4cccc4CNc4ccc(C)cc4)s3)CC2)c(OC)c1,n,x,x,x,n
CC(C)C(=O)Nc1ccc(C(=O)Nc2nnc(C(C)C)s2)cc1,u,u,n,n,x
O=C(OCC(=O)N1CCOCC1)c1ccccc1OCc1ccccc1,24µM,n,n,n,x
O=C(Cc1coc2ccc3ccccc3c12)Nc1nnc(C2CC2)s1,n,n,n,n,x
O=C(Nc1ccc(N2CCOCC2)c(Cl)c1)c1ccc2c(c1)OCCO2,u,n,n,n,x
NC(=O)C1CCN(C(=O)c2cc3c(s2)CCCCC3)CC1,u,3.5µM,n,u,x
Cc1ccc(C(=O)Nc2nnn(C)n2)cc1,17µM,u,u,n,u
CN(c1ccc(C(=O)NCCSCc2ccco2)cc1)S(C)(=O)=O,u,n,u,n,n
Cc1ccc(/C=C2\SC(=O)N(CCC(=O)N3CCN(C)CC3)C2=O)cc1,13.5µM,n,u,u,x
CCOc1cc(CNC(=O)c2ccc(NC(=O)c3nsc4ccccc34)cc2)ccc1OC,3µM,x,x,x,x
CCOc1ccc(S(=O)(=O)N2CCCC(C(=O)Nc3cc(C)cc(C)c3)C2)cc1 (stereo not drawn),n,n,n,n,x
COc1cc(Cl)c(C)cc1NC(=O)c1cc2ccc3cccnc3c2[nH]1,n,x,x,x,x
O=C(O)CC(c1ccccc1)N1C(=O)c2cccc([N+](=O)[O-])c2C1=O (stereo not drawn),n,n,n,n,x
COC(=O)c1cc(-c2ccccc2)nc2nc(SC)[nH]c(=O)c12,u,n,n,n,x
O=c1/c(=C\c2ccc(F)cc2)sc2n1CCCN=2,13.5µM,u,u,u,u
O=C(COc1ccc(Br)cc1Br)NC1CCS(=O)(=O)C1 (stereo not drawn),n,n,n,n,x
SMILES,FLuc modulator,Rab9 promoter act,ELG1 genotox,NPC1 prom act,SMN2 splice enh
COc1ccc(N2CCOCC2)c(NC(=O)c2cccnc2)c1,n,n,n,n,x
O=C(Nc1ccc2c(c1)OCO2)c1ccc(Cl)s1,4.3µM,2µM,2.6µM,2.2µM,7.1µM
Cc1ccc(S(=O)(=O)Cc2ccc(C(=O)NCCc3ccc(Cl)cc3)o2)cc1,n,x,x,x,n
O=C(CCc1nnc(-c2ccc3c(c2)OCO3)o1)N1CCC(c2ccc(F)cc2)C1 (stereo not drawn),19µM,u,u,n,x
O=C(CCNC(=O)c1ccco1)Nc1nc2ccccc2s1,u,u,n,n,x
O=C(NNC1CC(=O)N(c2ccccc2)C1=O)c1ccc(COc2ccccc2Cl)o1 (stereo not drawn),17µM,n,n,n,n
COc1ccc(-c2cn3cccnc3n2)cc1NC(=O)C(C)Oc1ccccc1 (stereo not drawn),26.9µM,n,n,n,x
COc1ccc(S(=O)(=O)CCc2nc3ccccc3s2)cc1,n,n,n,n,n
COc1ccc(Cl)cc1Nc1nc(-c2sc(NC(=O)c3ccco3)nc2C)cs1,u,n,n,n,n
CCc1sc(C(=O)Nc2cccnc2)cc1Br,11µM,u,u,u,x
Cc1ccc(-c2nc3ccccc3s2)cc1NC(=O)c1cc(-n2cnnc2)ccc1Cl,1.5µM,n,u,n,n

# Bioassay records (PubChem BioAssay)
